Each structure is given as a SMILES string. “And” between values parts separate entries of the source, which are not always exact repeats. Equal values may be shown once. Results filed as inconclusive are left out. Unmarked numbers belong to inactive results. The source made the active and inactive calls. Calls follow the shape of the dose curve; as a rule, active = well fitted curve in the direction sought with a large enough effect; inconclusive = small, poorly fitted or top-dose-only effect, or another doubt; inactive = no such curve, though single readings can be large or run the other way.
% is scaled to controls: 0 for no effect and ±100 for the full control effect; potency is read from the fitted curve at half-maximal effect.

The nature of this experiment: qHTS Assay for Identifying Gametocytocidal Compounds (AID 743244).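 As to max response: actives lower the fluorescent signal which means gametocytes are killed.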 Conditions: P. falciparum 3D7 stage III-V gametocytes, alamarBlue, 72 h; max response: active compounds read low. The procedure, abridged:
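Stage III–V gametocytes of P. falciparum 3D7 were seeded at 20,000 cells/well onto pre-dispensed compounds. After 72 h, 37 °C, 5% CO2, alamarBlue was added for another 24 h.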
(In general: In qHTS, concentration-response curves come from the screen itself.)
Take `CCC(=O)OC1(c2ccccc2)CCN(C)CC1`: the max response is -1.1%. Regarding `CCOC(=O)NC(O)C(Cl)(Cl)Cl` (configuration not stated), the max response is 9.34%. Same read-out and setting: for `CNC(C)Cc1ccccc1OC` (configuration not stated) the value was 0.178%; for `CN(C)CCc1c[nH]c2ccc(O)cc12`, -10.2%; for `NCc1cccnc1`, -3.33%.

With `CN(C)C(=S)SC(=S)N(C)C`, the Potency is 0.794 µM (active). Still for that read-out and setting: for `Clc1ccc(CSC(Cn2ccnc2)c2ccc(Cl)cc2Cl)cc1` (configuration not stated) the value was 3.98 µM (active). Consider `CCCC(C)C1(CC)C(=O)N=C(S)NC1=O` (configuration not stated), for which the max response was 6.11%. For `CCCN(CCC)CCc1c[nH]c2ccccc12`, the max response is -3.32%. On the same count and under the same terms, next, `c1cc2c(c(N3CCNCC3)c1)OCCO2`: -8.91%; `C[C@H]1CNCCc2ccc(Cl)cc21`: 16.3%; `COP(=S)(OC)Oc1ccc(S(N)(=O)=O)cc1`: 5.01%. Consider `O=C1CC2(CCCC2)CC(=O)N1CCCCN1CCN(c2ncccn2)CC1`, for which the max response is 13.6%.

On to `O=C(O)c1ccccc1Nc1cc(Cl)ccc1C(=O)O`, for which the max response was 32.7%. Regarding `C[N+](C)(C)CCOC(=O)C(O)(c1ccccc1)c1ccccc1`, the max response is -1.74%. Same read-out and setting: next, `COc1ccc(CN2CCNCC2)c(OC)c1OC`: -9.77%. On the same count and under the same terms, for `CCOC(=O)NC(C)(C)Cc1ccc(Cl)cc1` the value was -1.19%. Consider `Nc1ccc(N)cc1`, for which the max response was -1.22%. Turning to `Cc1nnc2n1-c1sc(CCC(=O)N3CCOCC3)cc1C(c1ccccc1Cl)=NC2`, the max response was -5.44% and -14.1%. Take `C[C@@H]1CN(C2CCC(C#N)(c3ccc(F)cc3)CC2)CC[C@]1(C(=O)O)c1ccccc1` (some centres not stated): the max response is -3.29%. On to `Clc1ccc(CO/N=C(\Cn2ccnc2)c2ccc(Cl)cc2Cl)c(Cl)c1`, for which the Potency is 10 µM (active). With `NC1(c2ccccc2)CCCCC1`, the max response was 3.42%. On the same count and under the same terms, next, `C[C@]12CC[C@H]3[C@@H](CC=C4C[C@@H](O)CC[C@@]43C)[C@@H]1CC[C@@H]2O`: -0.897%; `C[C@H](N)[C@H](O)c1ccc(O)c(O)c1`: -0.0676%; `CNC(C)Cc1ccc2c(c1)OCO2` (configuration not stated): -4.91%. The same measure, in the same setting: next, `CNC(=O)NC(O)C(Cl)(Cl)Cl` (configuration not stated): 8.2%; `Cc1c(C)c2c(c(C)c1OC(=O)CCC(=O)OCCO)CC[C@@](C)(CCC[C@H](C)CCC[C@H](C)CCCC(C)C)O2`: -0.873%. `CC(C)=C[C@@H]1[C@@H](C(=O)OCc2coc(Cc3ccccc3)c2)C1(C)C`: the max response was -1.71%. Same read-out and setting: next, `O=C1NCN(c2ccccc2)C12CCN(CCCOc1ccc(F)cc1)CC2`: 0.637%; `CCN(Cc1ccc(Cl)nc1)/C(=C/[N+](=O)[O-])NC`: 8.58%; `COc1ccc2c(C(=O)c3ccc(Cl)cc3)c(C)n(CC(=O)O)c2c1`: 36.2%. Take `O=C(O)CCCCCCNC1c2ccccc2CCc2ccccc21`: the max response is -6.01%.

For the origin of these results see PubChem BioAssay (NCATS).
